Values joined by “and” are separate entries in the source; they are usually repeats but may differ in a detail not shown here. Identical values can stand only once. Results filed as inconclusive are left out. Active and inactive are the calls of the source. Unless noted, calls come from the whole dose curve; as a rule, active = well fitted curve in the direction sought with a large enough effect; inconclusive = small, poorly fitted or top-dose-only effect, or another doubt; inactive = no such curve, though single readings can be large; an effect the other way counts as inactive or inconclusive.
Tests used:
[1] = target: Arylsulfatase A (Homo sapiens) (UniProt P15289); experiment: qHTS screen for enhancers of Arylsulfatase A (ASA1): LOPAC Validation Assay (AID 720538); note: potency is the fitted concentration of half-maximal effect
Procedure, shortened: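 MLD patient fibroblasts (SV40, ASA-I179S), 1536-well; adhere 6 hrs; cpd 48h, 37 degree C, 5% CO2; pNCS 0.5mM final in lysis buffer, 14h RT; stop 1N NaOH final; fluor. Ex525/Em598.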

[2] = qHTS assay for small molecule agonists of the antioxidant response element (ARE) signaling pathway (AID 651741; active = well fitted activation curve with a large enough effect in the signal ratio; the % refers to the signal ratio; note: potency is the fitted concentration of half-maximal effect; for activation: % of control where 0% means no effect)
Procedure, shortened: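 HepG2 ARE-bla cells plated at 2,000 cells/well and incubated 5 h at 37 C/5% CO2 received 23 nL compound in DMSO. After 16 h at 37 C, LiveBLAzer B/G FRET substrate was applied for 2 h at room temperature and fluorescence read.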

[3] = qHTS assay for small molecule activators of the p53 signaling pathway (AID 651743; active = well fitted activation curve with a large enough effect in the signal ratio, not every such curve was filed as active; the % refers to the signal ratio; note: potency is the fitted concentration of half-maximal effect; for activation: % of control where 0% means no effect); details: HCT-116 p53RE-bla, beta-lactamase FRET ratio, 16 h; activation: stronger effect = higher value
Procedure, shortened: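 HCT-116 p53RE-bla, 4,000 cells/well; 5 h settle; cpd/DMSO 16 h, 37 C; LiveBLAzer B/G 2 h RT; fluorescence intensity.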

[4] = qHTS assay for small molecule activators of the nuclear factor-kappa B (NF-kB) signaling pathway (AID 651749; active = well fitted activation curve with a large enough effect in the signal ratio; the % refers to the signal ratio; note: % of control where 0% means no effect); details: NF-kB-bla ME-180 cells, beta-lactamase FRET ratio, 16 h; stronger effect = higher value
Procedure, shortened: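 Incubation lasted 16 hr at 37C in 5% CO2 after 23 nL compound addition to ME-180 NF-kB-bla cells. Activation appears as beta-lactamase-mediated FRET loss.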

[5] = qHTS assay for environmental chemicals that activate the Aryl hydrocarbon Receptor (AhR) signaling pathway (AID 651777); details: 1A2-DRE human hepatoma cells, luciferase, 24 h; activation: stronger effect = higher value; note: nearly all actives have a fitted effect of over 15% in size; note: potency is the fitted concentration of half-maximal effect; for activation: % of control where 0% means no effect
Procedure, shortened: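 Luminescence (One-Glo, 30 min, room temperature) reports AhR-driven luciferase in stably transfected human hepatoma cells bearing DRE and CYP1A2 promoter. Cells (1,200/well) were treated with compound for 24 hr at 37 C in qHTS format.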

[6] = target: Peroxisome proliferator-activated receptor alpha (Homo sapiens) (UniProt Q07869); experiment: qHTS assay for small molecule agonists of the peroxisome proliferator-activated receptor alpha (PPARalpha) signaling pathway (AID 651778); details: PathHunter PPARalpha complementation, chemiluminescence, 6 h; max response: stronger effect = higher value; note: % of control where 0% means no effect
Procedure, shortened: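 Enzyme-fragment complementation assay in which ligand-bound PPARalpha translocates and forms an active enzyme that generates chemiluminescence. Cells were plated overnight, exposed to compound for 6 hr at 37 C, and then given detection reagent for 60 min at room temperature.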

[7] = target: Tumor necrosis factor (Homo sapiens) (UniProt P01375); experiment: qHTS assay to identify small molecules that stimulate Tumor Necrosis Factor-alpha (TNF-alpha) secretion (AID 651757; active = well fitted curve in the direction sought with a large enough effect in the signal ratio; the % refers to the signal ratio; note: 0% is about no effect)
Procedure, shortened: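 THP-1 cells were exposed to compounds for 17 hrs at 37 C, after which secreted TNF-alpha was measured by homogeneous HTRF (TR-FRET) using cryptate- and XL665-labeled anti-TNF-alpha antibodies, read after 3 hr at room temperature.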

[8] = qHTS assay to identify small molecules that stimulate interleukin-8 (IL-8) secretion (AID 651758; active = well fitted activation curve with a large enough effect in the signal ratio; the % refers to the signal ratio; note: potency is the fitted concentration of half-maximal effect; for activation: 0% is about no effect)
Procedure, shortened: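 THP-1 cells (2000/well) exposed to compound 16 h at 37 C; secreted IL-8 then detected by HTRF with cryptate- and XL665-labelled anti-IL-8 antibody pair after 1-3 h at room temperature.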

[9] = target: Nuclear receptor ROR-gamma (Homo sapiens) (UniProt P51449); experiment: qHTS assay for small molecule antagonists of the retinoid-related orphan receptor gamma (ROR-gamma) signaling pathway (AID 651802); note: nearly all actives have a fitted effect of over 60% in size; note: potency is the fitted concentration of half-maximal effect
Procedure, shortened: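 CHO cells carrying TET-inducible ROR-gamma and an ROR response element–luciferase reporter were exposed to compound, then induced with doxycycline. After 16hr at 37C, luminescence was read; lower signal indicates antagonism.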

[10] = qHTS assay for small molecule disruptors of the mitochondrial membrane potential - 1 hr assay (AID 651754; calls by dose curve; note: nearly all actives have a fitted effect of over 35% in size; note: potency is the fitted concentration of half-maximal effect)
Procedure, shortened: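 HepG2 cells, attached overnight at 37C, were exposed to compound or DMSO vehicle for 1 hr at 37C, 5% CO2, then stained with Mito-MPS dye for 30 min. Red aggregate versus green monomer fluorescence reports membrane potential.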

[11] = qHTS assay for small molecule disruptors of the mitochondrial membrane potential - 5 hr assay (AID 651755; calls by dose curve; note: potency is the fitted concentration of half-maximal effect; nearly all actives have a fitted effect of over 40% in size); details: JC-1-type ratio dye
Procedure, shortened: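 HepG2 cells (2,000/well), attached overnight, exposed to compound 5 hr at 37C, then Mito-MPS dye 30 min. Fluorescence read for monomers (490/535 nm) and aggregates (540/590 nm).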

[12] = Cytotoxicity counterscreen for NFkB agonists and antagonists (AID 624476);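 note: cells exposed to compound for 48 hours; % is set by controls: 0 for no effect and ±100 for the full control effect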
[13] = qHTS Assay for Identification of Small Molecule Agonists for NFkB Signaling Pathway. (AID 624478); note: 0% is about no effect
Procedure, shortened: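 NFkB-bla ME-180 cells (beta-lactamase reporter under NFkB response element) were plated overnight, treated with compound plus TNF alpha at 10 pM final (its EC50) for 5 hrs at 37 C, then loaded with LiveBLAzer substrate for 2 hrs.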

[14] = qHTS Assay for Identification of Small Molecule Antagonists for NFkB Signaling Pathway. (AID 624479; calls by dose curve;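 note: pathway stimulated with TNF alpha; % is set by controls: 0 for no effect and ±100 for the full control effect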)
[15] = Cell Proliferation Assay against the TMD8 Cell Line (AID 651645); details: TMD8 DLBCL cell line proliferation/viability; at 46.1 µM (top of the series);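 note: cells exposed to compound for 48 h before reading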
Procedure, shortened: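 500 TMD8 cells/well, RPMI + Glutamax, no phenol red, 5% FBS; cpd added immediately; 48 h, 37C, 5% CO2; CellTiter-Glo, luminescence. Controls: DMSO = 100%, bortezomib 9.2 uM final = 0%.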

[16] = Cell Proliferation Assay against the HBL1 Cell Line (AID 651646); details: HBL1 DLBCL cells; at 46.1 µM (top of the series);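 note: cells exposed to compound for 48 h before reading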
Procedure, shortened: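 HBL1 ABC DLBCL cells, 500/well in RPMI with 5% FBS, treated for 48 h at 37C. Viability read by CellTiter-Glo luminescence, normalized to DMSO as 100% and 9.2 uM bortezomib as 0%.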

[17] = Cell Proliferation Assay against the TMD8 Cell Line (Caspase readout at 16 hrs) (AID 651712)
Procedure, shortened: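 TMD8 cells in RPMI with 5% FBS were treated with compound for 16 h at 37 C, then caspase 3/7 activation was read by Caspase-Glo luminescence. Percent activity was scaled to DMSO (0%) and 9.2 uM bortezomib final (100%).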

[18] = Cell Proliferation Assay against the TMD8 Cell Line (Caspase readout at 8 hrs) (AID 651713);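 note: 0% = DMSO and 100% = 9.2 µM bortezomib caspase signal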
Procedure, shortened: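 TMD8 cells (500/well) in phenol red-free RPMI with 5% FBS were treated with compounds for 8 h at 37C, 5% CO2. Caspase-Glo 3/7 luminescence was read after 15 min at room temperature and normalised to DMSO (0%) and 9.2 uM bortezomib (100%).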

[19] = target: Tyrosine-protein kinase Yes (Homo sapiens) (UniProt P07947); experiment: qHTS for small molecule inhibitors of Yes1 kinase: Primary Screen (AID 686947);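 note: plate controls were DMSO with enzyme for no effect and no-enzyme DMSO wells for full effect; nearly all actives have a fitted effect of over 60% in size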
Procedure, shortened: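 ADP-Glo luminescence readout; final 4 nM Yes1, 0.1 mM ATP, 0.3 mg/mL poly(E4Y), Tris pH 7.5, MgCl2, DTT, Brij-35. 20 min compound preincubation, 60 min reaction at RT. Normalized to DMSO wells with and without enzyme.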

[20] = qHTS for small molecule inhibitors of Yes1 kinase: Counter Assay (AID 686950);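 note: no kinase present so only ADP-Glo detection of a fixed ADP amount is tested; luminescence from ADP-Glo reporting ADP in a fixed ATP and ADP mixture; 0% = DMSO wells with ATP plus ADP and -100% = ATP-only wells without ADP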
Procedure, shortened: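 Enzyme-free detection counter-screen: compounds preincubated 20 min in buffer, then 0.08 mM ATP plus 0.02 mM ADP added for 60 min at room temperature; ADP-Glo luminescence. Buffer 50 mM Tris pH 7.5, 10 mM MgCl2, 150 mM NaCl; normalized to ATP+ADP and ATP-only controls.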

Sequence of Arylsulfatase A (Homo sapiens) (P15289 whole entry, looked up): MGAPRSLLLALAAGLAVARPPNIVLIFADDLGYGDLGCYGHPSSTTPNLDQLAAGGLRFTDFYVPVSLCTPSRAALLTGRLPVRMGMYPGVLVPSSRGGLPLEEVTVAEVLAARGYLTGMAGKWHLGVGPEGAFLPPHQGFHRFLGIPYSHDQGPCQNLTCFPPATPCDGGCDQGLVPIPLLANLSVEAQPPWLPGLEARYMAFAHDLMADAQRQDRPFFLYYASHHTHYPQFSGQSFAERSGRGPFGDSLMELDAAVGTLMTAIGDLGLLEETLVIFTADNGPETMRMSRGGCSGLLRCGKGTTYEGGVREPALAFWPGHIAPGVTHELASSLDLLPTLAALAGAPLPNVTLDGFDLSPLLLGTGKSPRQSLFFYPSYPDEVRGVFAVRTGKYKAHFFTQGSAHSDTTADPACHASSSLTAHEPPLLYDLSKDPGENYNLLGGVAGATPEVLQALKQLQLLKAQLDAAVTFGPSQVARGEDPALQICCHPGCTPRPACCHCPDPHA
Sequence of Tumor necrosis factor (Homo sapiens) (P01375 whole entry, looked up): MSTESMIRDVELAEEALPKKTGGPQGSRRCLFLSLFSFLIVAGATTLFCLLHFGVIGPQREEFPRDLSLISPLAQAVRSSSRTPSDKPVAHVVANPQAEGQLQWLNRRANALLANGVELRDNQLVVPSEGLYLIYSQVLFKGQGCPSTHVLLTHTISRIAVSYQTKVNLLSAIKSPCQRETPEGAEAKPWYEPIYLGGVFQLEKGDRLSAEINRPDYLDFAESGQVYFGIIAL
Sequence of Peroxisome proliferator-activated receptor alpha (Homo sapiens) (Q07869 whole entry, looked up, the tested form may be a part): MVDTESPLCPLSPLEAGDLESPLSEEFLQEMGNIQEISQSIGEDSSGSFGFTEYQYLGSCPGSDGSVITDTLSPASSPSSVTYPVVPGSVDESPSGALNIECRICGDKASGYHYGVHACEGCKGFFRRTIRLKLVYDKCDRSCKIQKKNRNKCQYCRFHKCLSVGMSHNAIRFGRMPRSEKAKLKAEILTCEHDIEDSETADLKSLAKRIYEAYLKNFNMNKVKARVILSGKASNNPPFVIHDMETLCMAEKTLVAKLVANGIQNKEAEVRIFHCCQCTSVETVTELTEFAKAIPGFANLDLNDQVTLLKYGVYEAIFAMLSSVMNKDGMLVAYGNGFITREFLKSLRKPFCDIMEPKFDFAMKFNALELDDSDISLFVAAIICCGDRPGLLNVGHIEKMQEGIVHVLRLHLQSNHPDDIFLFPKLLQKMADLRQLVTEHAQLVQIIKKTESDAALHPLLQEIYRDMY
Sequence of Nuclear receptor ROR-gamma (Homo sapiens) (P51449 whole entry, looked up): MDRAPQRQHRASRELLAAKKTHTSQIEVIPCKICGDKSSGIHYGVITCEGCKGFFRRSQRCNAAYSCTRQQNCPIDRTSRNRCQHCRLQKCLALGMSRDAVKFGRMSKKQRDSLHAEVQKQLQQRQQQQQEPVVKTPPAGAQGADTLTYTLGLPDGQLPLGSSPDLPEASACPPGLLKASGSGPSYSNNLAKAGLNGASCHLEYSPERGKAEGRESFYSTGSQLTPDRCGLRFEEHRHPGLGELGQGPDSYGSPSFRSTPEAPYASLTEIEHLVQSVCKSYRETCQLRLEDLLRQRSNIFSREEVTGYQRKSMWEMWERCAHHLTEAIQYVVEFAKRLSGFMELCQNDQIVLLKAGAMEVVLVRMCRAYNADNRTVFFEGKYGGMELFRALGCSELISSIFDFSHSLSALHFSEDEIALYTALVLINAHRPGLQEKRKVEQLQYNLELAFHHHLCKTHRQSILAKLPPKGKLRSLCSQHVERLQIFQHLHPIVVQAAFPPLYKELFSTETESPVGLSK
Sequence of Tyrosine-protein kinase Yes (Homo sapiens) (P07947 whole entry, looked up): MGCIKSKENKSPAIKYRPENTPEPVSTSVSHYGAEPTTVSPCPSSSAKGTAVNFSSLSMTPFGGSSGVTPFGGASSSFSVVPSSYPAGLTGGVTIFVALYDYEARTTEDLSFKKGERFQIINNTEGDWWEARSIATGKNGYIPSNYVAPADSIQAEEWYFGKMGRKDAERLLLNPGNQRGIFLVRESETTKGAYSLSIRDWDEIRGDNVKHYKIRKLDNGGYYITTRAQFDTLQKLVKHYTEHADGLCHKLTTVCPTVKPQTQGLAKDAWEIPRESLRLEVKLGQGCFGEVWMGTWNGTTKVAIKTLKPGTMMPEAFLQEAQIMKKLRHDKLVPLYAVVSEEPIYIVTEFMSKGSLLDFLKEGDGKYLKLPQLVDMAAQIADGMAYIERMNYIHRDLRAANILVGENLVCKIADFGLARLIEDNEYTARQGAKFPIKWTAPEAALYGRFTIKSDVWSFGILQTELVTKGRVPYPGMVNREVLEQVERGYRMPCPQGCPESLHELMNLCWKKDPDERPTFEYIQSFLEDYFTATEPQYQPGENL

With C[N+](C)(C)CCCCCCCCCC[N+](C)(C)C the Potency [1] was 2.69 µM (active).

For COP(=O)(OC)C(O)C(Cl)(Cl)Cl (centres undefined), the Potency [2] was 19.3 µM (active), the activation [3] was 6.58% (inactive) and the activation [4] was 1.93% (inactive). The activation [5] was 1.53% (inactive) and the max response [6] was -2.06% (inactive).

For COP(=O)(OC)OC=C(Cl)Cl, the Potency [2] was 37.6 µM (active) and 42.2 µM (active) and 30.6 µM (active), the activation [4] was 1.84% (inactive) and 0.182% (inactive) and the Potency [7] was “inactive”. The Potency [8] was 21.1 µM (active) and 66.8 µM (active), the activation [5] was 2.56% (inactive) [middle of 4 runs] and the max response [6] was -1.1% (inactive) [middle of 4 runs]. The Potency [9] was “inactive”.

With CN(C)C(=S)SSC(=S)N(C)C the Potency [2] was “inactive”, the activation [3] was 2.15% (inactive) and 1.76% (inactive) and the activation [4] was -1.21% (inactive). The Potency [10] was “inactive”, the Potency [11] was 23.7 µM (active) and the Potency [7] was “inactive”. The activation [5] was 8.11% (inactive) and 11.6% (inactive), the max response [6] was -9.79% (inactive) and -7.98% (inactive) and the Potency [9] was 5.31 µM (active).

With Brc1c(NC2=NCCN2)ccc2nccnc12 the Potency [1] was “inactive”.

In the case of COC(=O)C1=CCCN(C)C1, the Potency [1] is reported as “inactive”.

In the case of Nc1c2ccccc2nc2ccccc12, the Potency [5] is reported as 31.6 µM (active).

For O=C(NC(=O)c1c(F)cccc1F)Nc1cc(Cl)c(OC(F)(F)C(F)C(F)(F)F)cc1Cl (centres undefined), the Potency [2] was 19.3 µM (active), the activation [3] was 4.35% (inactive) and the activation [4] was 1.78% (inactive). For the same compound, the activation [5] was 0.163% (inactive) and the max response [6] was 14.7% (inactive).

With C[C@H]1C(=O)O[C@@H]2CCN3CC=C(COC(=O)[C@](C)(O)[C@]1(C)O)[C@H]23 the Potency [2] was “inactive”, the activation [4] was 0.569% (inactive) and the activation [5] was -2.28% (inactive). For the same compound, the max response [6] was 0.361% (inactive).

With CC(=O)[C@@]1(O)CC[C@H]2[C@@H]3CCC4=CC(=O)CC[C@]4(C)[C@H]3CC[C@@]21C the Potency [1] was “inactive”.

For NC(=O)CN1CCCC1=O, the Potency [1] was “inactive”.

For CCOP(=S)(OCC)O/N=C(\C#N)c1ccccc1, the activation [4] was 0.361% (inactive), the activation [5] was 9.33% (inactive) and the max response [6] was -3.05% (inactive).

For Cc1ccc(N=CN(C)C=Nc2ccc(C)cc2C)c(C)c1, the Potency [2] was 24.3 µM (active) and the activation [3] was 15.6% (inactive).

In the case of Oc1ccc(Cl)cc1Sc1cc(Cl)ccc1O, the Potency [2] is reported as 29.8 µM (active), the Potency [3] is reported as 28.2 µM (active) and the Potency [10] is reported as 8.41 µM (active). For the same compound, the Potency [11] was 7.5 µM (active) and the Potency [9] was 15 µM (active).

In the case of O=C(CCl)c1ccc(Cl)cc1Cl, the activation [4] is reported as -1.69% (inactive), the Potency [7] is reported as “inactive” and the Potency [8] is reported as 3.76 µM (active). The activation [5] was 0.547% (inactive), the max response [6] was -0.884% (inactive) and the Potency [9] was 7.5 µM (active).

For CCCCCCCCCCCC[N+](C)(C)CCOc1ccccc1, the activation [3] was 13.3% (inactive), the Potency [7] was “inactive” and the Potency [8] was “inactive”. For the same compound, the activation [5] was -2.77% (inactive), the max response [6] was -0.963% (inactive) and the Potency [9] was 10.6 µM (active).

With CCNc1nc(Cl)nc(NCC)n1 the Potency [2] was “inactive”, the activation [3] was 1.85% (inactive) and the activation [5] was -1.55% (inactive). The max response [6] was -1.73% (inactive).

In the case of CN(C)C(=S)SC(=S)N(C)C, the Potency [2] is reported as 24.3 µM (active).

With NC(N)=NC(=O)c1nc(Cl)c(N)nc1N the Potency [2] was 42.2 µM (active) and the Potency [1] was “inactive”.

For O=c1n(Cl)c(=O)n(Cl)c(=O)n1Cl, the activation [3] was -4.94% (inactive), the activation [4] was -1.25% (inactive) and the activation [5] was 0.752% (inactive). The max response [6] was -0.0703% (inactive).

In the case of CCCCCCCCC(=O)NCc1ccc(O)c(OC)c1, the activation [4] is reported as -0.791% (inactive) and the max response [6] is reported as 1.45% (inactive).

With COP(=S)(OC)Oc1ccc(Sc2ccc(OP(=S)(OC)OC)cc2)cc1 the Potency [2] was 61.1 µM (active), the activation [3] was 9.51% (inactive) and the activation [5] was 6.46% (inactive). For the same compound, the max response [6] was 7.57% (inactive).

With COc1ccc(C(=O)N2CCCC2=O)cc1 the Potency [1] was “inactive”.

In the case of O=C(O)c1nn(Cc2ccc(Cl)cc2Cl)c2ccccc12, the outcome [12] is reported as “inactive”, the outcome [13] is reported as “inactive” and the outcome [14] is reported as “inactive”. For the same compound, the viability (% of control) [15] was 107%, the viability, percent of control [16] was 112% and the outcome [17] was “inactive”. For the same compound, the outcome [18] was “inactive”, the outcome [19] was “inactive” and the outcome [20] was “inactive”. For the same compound, the Potency [1] was “inactive”.

For C=CCOC(Cn1ccnc1)c1ccc(Cl)cc1Cl (centres undefined), the activation [3] was 19.4% (inactive) and 4.84% (inactive), the activation [5] was 11.9% (inactive) and 13.2% (inactive) and the max response [6] was -1.42% (inactive) and 0.577% (inactive).

For C[C@@H]1C[C@@H]([C@H](O)CC2CC(=O)NC(=O)C2)C(=O)[C@@H](C)C1, the activation [3] was 3.69% (inactive) and -1.29% (inactive) and 0.673% (inactive), the activation [4] was 5.34% (inactive) and the Potency [7] was “inactive”. For the same compound, the max response [6] was -1.34% (inactive) and -7.61% (inactive) and -0.958% (inactive) and the Potency [9] was 150 nM (active) and 237 nM (active).
